PubChem BioAssay (EPA / NIEHS)
Active and inactive are the calls of the source. Rule for the calls: active = hit-call score of the fitted dose curve at least 0.9, where 1 is the maximum; inactive = score below 0.9.

What follows are molecules tested against Cytochrome P450 2C18 (Homo sapiens) (UniProt P33260) (assay: NVS_ADME_hCYP2C18: NovaScreen (NVS) CYP450-related Enzyme Activity (ADME) Assay for human CYP2C18 (AID 2283103)).
Experimental: NVS_ADME_hCYP2C18 is a biochemical, single-readout assay that uses extracted gene-proteins in a cell-free assay. Measurements were taken 0.5 hour after chemical dosing in a 96-well plate.NVS_ADME_hCYP2C18 is one of one assay component(s) measured or calculated from the NVS_ADME_hCYP2C18 assay. It is designed to make measurements of enzyme activity, a form of enzyme reporter, as detected with fluorescence intensity signals by Fluorescence technology.Data from the assay component NVS_ADME_hCYP2C18 was analyzed into 1 assay endpoint. This assay endpoint, NVS_ADME_hCYP2C18, was analyzed in the positive analysis fitting direction relative to Acetonitrile as the negative control and baseline of activity. Using a type of enzyme reporter, loss-of-signal activity can be used to understand changes in the enzymatic activity as they relate to the gene CYP2C18. Furthermore, this assay endpoint can be referred to as a primary readout, because this assay has produced multiple assay endpoints where this one serves a enzymatic activity function. To generalize the intended target to other relatable targets, this assay endpoint is annotated to the cyp intended target family, where the subfamily is xenobiotic metabolism.
Binding assays used specific radioligands (tritiated, iodinated) with non-radioactive competitive displacement ligands in agonist or antagonist protocols (as indicated) and various reference compounds and inhibitors to titrate specific binding to receptors and transporters. Most enzyme assays (CYPs, kinases, phosphatases, proteases, HDACs) used recombinant protein and specific substrates (fluorescence mostly, some colorimetric and radioactive) and inhibitors, followed by a biochemical separation of substrate and product. All assays for the biochemical HTS were initially run in duplicate at a single concentration (10 uM for CYP450 assays and 25 uM for all others). Assay-chemical combinations meeting a pre-defined threshold (e.g., 30% inhibition and other criteria defined below) were then run in singleton concentration-response format with maximum concentration of 20 uM for CYPs and 50 uM for all others. Each assay was run with positive and negative controls, and concurrent controls on every plate. The follow-up (secondary) screen tested active chemical-pairs in concentration series, as well as a few additional assays not tested in the primary screen, some selected negative inactives, and several cases re-run in the concentration series for confirmatory purposes.

Chain of Cytochrome P450 2C18 (Homo sapiens) (P33260 whole entry, looked up): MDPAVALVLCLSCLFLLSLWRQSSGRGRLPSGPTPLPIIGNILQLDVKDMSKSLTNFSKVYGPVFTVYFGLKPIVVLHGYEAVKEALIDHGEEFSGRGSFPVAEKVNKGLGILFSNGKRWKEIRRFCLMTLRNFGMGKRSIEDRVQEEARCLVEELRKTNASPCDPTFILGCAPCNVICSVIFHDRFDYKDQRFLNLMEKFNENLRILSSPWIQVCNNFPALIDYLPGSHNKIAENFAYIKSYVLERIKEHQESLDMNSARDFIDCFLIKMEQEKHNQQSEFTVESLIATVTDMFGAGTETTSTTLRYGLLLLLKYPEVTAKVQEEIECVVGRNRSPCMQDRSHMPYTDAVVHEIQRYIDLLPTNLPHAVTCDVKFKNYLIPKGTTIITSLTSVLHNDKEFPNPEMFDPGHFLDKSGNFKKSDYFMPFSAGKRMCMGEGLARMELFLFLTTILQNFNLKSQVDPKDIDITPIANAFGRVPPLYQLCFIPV

| SMILES | AC50 | outcome |
| --- | --- | --- |
| COc1ccc(C(=CC(=O)N2CCOCC2)c2ccc(Cl)cc2)cc1OC | 7 µM (active) | – |
| CCOC(=O)CC(SP(=O)(OC)OC)C(=O)OCC (configuration not stated) | – | inactive |
| CC(C1CC1)C(O)(Cn1cncn1)c1ccc(Cl)cc1 (configuration not stated) | 3.26 µM (active) | – |
| CSC1=N[C@@](C)(c2ccccc2)C(=O)N1Nc1ccccc1 | 5.62 µM (active) | – |
| S=C1NCCN1 | – | inactive |
| CC[C@H](C)[C@H]1O[C@]2(C=C[C@@H]1C)C[C@@H]1C[C@@H](C/C=C(\C)[C@@H](O[C@H]3C[C@H](OC)[C@@H](O[C@H]4C[C@H](OC)[C@@H](NC)[C@H](C)O4)[C@H](C)O3)[C@@H](C)/C=C/C=C3\CO[C@@H]4[C@H](O)C(C)=C[C@@H](C(=O)O1)[C@]34O)O2 | 5.39 µM (active) | – |
| C=C(C)[C@H]1Cc2c(ccc3c2O[C@@H]2COc4cc(OC)c(OC)cc4[C@@H]2C3=O)O1 | 2.62 µM (active) | – |
| CCCOCC(=Nc1ccc(Cl)cc1C(F)(F)F)n1ccnc1 | 4.78 µM (active) | – |
| C#CC(C)(C)NC(=O)c1cc(Cl)cc(Cl)c1 | 2.67 µM (active) | – |
| FC(F)C(F)(F)OCC(Cn1cncn1)c1ccc(Cl)cc1Cl (configuration not stated) | 0.915 µM (active) | – |
| C[Si](Cn1cncn1)(c1ccc(F)cc1)c1ccc(F)cc1 | 0.645 µM (active) | – |
| CC(C)=CC1C(C(=O)OCN2C(=O)C3=C(CCCC3)C2=O)C1(C)C (configuration not stated) | 4.3 µM (active) | – |
| CCCSP(=O)(OCC)Oc1ccc(Br)cc1Cl (configuration not stated) | 3.45 µM (active) | – |
| CON=C(C(=O)OC)c1ccccc1CON=C(C)c1cccc(C(F)(F)F)c1 | 1.21 µM (active) | – |
| CCOP(=S)(OCC)Oc1ccc([N+](=O)[O-])cc1 | 1.95 µM (active) | – |
| CCOP(=S)(OCC)Oc1ccc2c(C)c(Cl)c(=O)oc2c1 | 0.734 µM (active) | – |
| C#CCC1=C(C)C(OC(=O)C2C(C=C(C)C)C2(C)C)CC1=O (configuration not stated) | 7.41 µM (active) | – |
